An excerpt weighted towards active compounds, which were near 21% of everything screened.
ELG1 DNA repair: qHTS screen for small molecules that inhibit ELG1-dependent DNA repair in human embryonic kidney (HEK293T) cells expressing luciferase-tagged ELG1. HEK293T ELG1-luciferase reporter, luminescence, 16 h; DNA damage induced by 5-fluorouridine. Potency, µM (highest dose often 46.1 µM), without a hit: at the top dose activity change, negative = inhibition, usual class: inhibitors. 330,000 compounds, 2.3% hits. AID 504467, 2011; also: potency is read from the fitted curve at half-maximal effect; nearly all actives have a fitted effect of over 55% in size
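In this reporter screen, reduction of luminescence relative to DMSO vehicle indicated activity. Compounds and 5-fluorouridine were added together to 2,000 cells per well, incubated for 16 hr at 37 °C, then developed with ONE-Glo.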
VP16 counter: VP16 counterscreen qHTS for inhibitors of ROR gamma transcriptional activity; Drosophila S2 Gal4-VP16 UAS-luciferase, luminescence, 20 h; AID 2546, 2010; 310,000 compounds, 3.5% hits; Potency, µM (highest dose often 53.6 µM), inactives show top-dose activity, negative = inhibition, usual class: inhibitors;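 also: Gal4-VP16 expression switched on by copper sulfate through the metallothionein promoter; potency is read from the fitted curve at half-maximal effect; nearly all actives have a fitted effect of over 50% in size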
DT40 TDP1 CPT: qHTS for Inhibitors of human tyrosyl-DNA phosphodiesterase 1 (TDP1): qHTS in cells in presence of CPT; chicken DT40 Tdp1-/-;hTDP1 cells + 20 nM CPT, ATP luminescence, 48 h; Potency, µM (top dose mostly 46.2 µM), for inactives: at the top dose activity change, negative = growth inhibition, actives largely listed as inhibitors; 420,000 compounds, 12% hits; also: potency is read from the fitted curve at half-maximal effect; nearly all actives have a fitted effect of over 55% in size
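Chicken DT40 Tdp1-/- cells stably complemented with human TDP1 were seeded at 400 cells/well in medium containing 20 nM camptothecin, exposed to pin-transferred compounds, and grown at 37 °C for at least 48 hr. Viability was read as ATP luminescence.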
TDP1 cell noCPT: qHTS for Inhibitors of human tyrosyl-DNA phosphodiesterase 1 (TDP1): qHTS in cells in absence of CPT; AID 686978, 2013; DT40 Tdp1-/- hTDP1 cells, no CPT, ATP luminescence, 48 h; Potency, µM (top dose mostly 46.2 µM), for inactives: at the top dose activity change, negative = growth inhibition, usual class: inhibitors; 420,000 compounds, 15% hits; also: potency is read from the fitted curve at half-maximal effect; nearly all actives have a fitted effect of over 55% in size
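Readout: luminescence from CellTiter-Glo after 30 min in the dark at RT. Cells: DT40 Tdp1-/- with stable hTDP1, 400/well. Exposure: compounds alone, ≥48 hr, 37 °C.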
RORgamma inh: qHTS for inhibitors of ROR gamma transcriptional activity; Nuclear receptor ROR-gamma (Mus musculus), P51450; Drosophila S2 Gal4-RORgamma UAS-luciferase reporter, 20 h; Potency, µM (doses to about 53.6 µM), without a hit: top-dose activity change, negative = inhibition, most hits filed as inhibitors; 310,000 compounds, 5.4% hits; AID 2551, 2010; also: potency is read from the fitted curve at half-maximal effect; nearly all actives have a fitted effect of over 60% in size
Target sequence (P51450 whole entry, looked up, the tested form may be a part): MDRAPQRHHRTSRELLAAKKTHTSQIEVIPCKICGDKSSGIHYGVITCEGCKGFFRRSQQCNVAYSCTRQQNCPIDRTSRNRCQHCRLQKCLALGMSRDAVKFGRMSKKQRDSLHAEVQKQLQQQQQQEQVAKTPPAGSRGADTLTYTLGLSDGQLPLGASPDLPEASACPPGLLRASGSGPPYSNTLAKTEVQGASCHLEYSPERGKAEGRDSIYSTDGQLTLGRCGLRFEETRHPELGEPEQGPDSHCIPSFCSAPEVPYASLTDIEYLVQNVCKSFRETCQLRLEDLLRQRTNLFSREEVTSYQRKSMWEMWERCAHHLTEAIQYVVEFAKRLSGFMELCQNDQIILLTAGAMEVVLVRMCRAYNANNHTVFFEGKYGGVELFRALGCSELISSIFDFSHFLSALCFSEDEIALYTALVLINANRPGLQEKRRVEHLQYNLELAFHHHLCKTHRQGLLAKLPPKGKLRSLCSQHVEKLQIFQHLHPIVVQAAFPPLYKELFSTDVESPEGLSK
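Read-out: Photinus luciferase luminescence; inhibitors lower reporter signal. Insect Schneider cells with Gal4-ROR gamma fusion under metallothionein promoter, UAS reporter; 700 uM final copper sulfate induction, 20 hr, ambient temperature.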
IL1B secr inh: qHTS for Inhibitors of Inflammasome Signaling: IL-1-beta AlphaLISA Primary Screen. THP-1 LPS/ATP IL-1B secretion, AlphaLISA, 16 h; active compounds read low. activity change, % at 57.5 µM. 360,000 compounds, 4.7% hits; in the data active = activity change below about -50%; inconclusive = mostly about -30% to -49%
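Secreted IL-1B measured by AlphaLISA bead assay after 16 h compound exposure of THP-1 cells; compounds (final up to 57.5 uM) added 1 h before LPS (250 ng/mL) and ATP (1.25 mM) stimulation; lower signal means less secretion.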
An asterisk follows results filed as active; ? = inconclusive; . = no result shown; [ ] = another dose, or the depositor's remark. Unless noted, calls follow the shape of the dose curve; as a rule, active = well fitted curve in the direction sought with a large enough effect; inconclusive = small, poorly fitted or top-dose-only effect, or another doubt; inactive = no such curve, though single readings can be large; an effect the other way counts as inactive or inconclusive. % is scaled to controls: 0 for no effect and ±100 for the full control effect.

SMILES	ELG1 DNA repair	VP16 counter	DT40 TDP1 CPT	TDP1 cell noCPT	RORgamma inh	IL1B secr inh
Cc1ccc(NC(=O)c2cnc(N3CCCCC3)c3ccccc23)c(C)c1	.	.	?	-23%	.	.
COC(=O)NC(/C(C(=O)OC)=C(\C)NCc1ccccc1)c1cccs1 (configuration not stated)	.	-12%[10 µM]	.	.	-7%[10 µM]	.
Cc1ccc2nc(-c3ccc(C#N)cc3)c(Cc3cccc(Cl)c3)n2c1	.	.	18µM*	18µM*	.	0
COCCCn1c(=O)/c(=C\c2ccccc2OC(C)C)s/c1=C(/C#N)C(=O)Nc1ccc(C(=O)O)cc1	?	-27%	?	15µM*	44%	-4
O=c1[nH]c(=S)[nH]c2c1C(C1CCCCC1)OC(C1CCCCC1)C2 (configuration not stated)	.	.	?	?	.	0
Cn1c(CCN2CCCCC2)nc2cc(NC(=O)COc3ccc(Cl)cc3)ccc21	-9%	6%	?	?	-1%	-83*
CC1OC(CC(=O)O)CC2=C1C(=O)c1c(O)cccc1C2=O (configuration not stated)	.	.	0.1µM*	0.065µM*	.	-98*
CCNc1ncc2nc(-c3ccc(Cl)cc3)c(=O)n(C)c2n1	.	-3%	-3%	0%	-10%	.
CC(Sc1nc2ccc(Br)cc2[nH]1)C(=O)O (configuration not stated)	9%	-3%	-3%	1%	-9%	13
Cc1cccc(C)c1NC(=O)Nc1nc(C(N)c2ccccc2Cl)cs1 (configuration not stated)	.	.	?	16µM*	.	-19
COCCN(CCOC)c1nc(C)nc2c1nc(-c1ccccc1)n2CCN1CCOCC1	.	-13%	.	.	1%	.
Cc1cccc(-c2noc(CN(C(=O)C(c3ccccc3)c3ccccc3)C(C)C)n2)c1	?	-11%	?	16µM*	1%	-16
Cc1ccc(NC(=O)Cn2c(=O)n(-c3ccccc3)c(=O)c3ccc(C(=O)NCc4ccc5c(c4)OCO5)cc32)c(C)c1	.	.	?	-14%	.	.
CC(C)OC(=O)C1=C2SCC(=O)N2C(N)=C(C#N)C1	1%	-7%	-18%	0%	13µM*	16
Cc1ccc(C2=NN(S(=O)(=O)c3ccccc3)C(c3ccccc3O)C2)cc1 (configuration not stated)	?	?	?	?	32%	0
CC(C)c1ccc(NC(=O)CSC2=Nc3ccccc3C3=NC(CCC(=O)NCc4ccco4)C(=O)N23)cc1 (configuration not stated)	.	.	-15%	-4%	.	.
COc1cc(OC)cc(C(=O)O/N=C(\N)c2ccccn2)c1	?	-6%	-3%	-27%	-34%	-11
COc1ccc(C(O)c2nc(-c3ccncc3)cs2)cc1 (configuration not stated)	.	.	18µM*	10µM*	.	46
Cc1cc(NCC2CCCCC2)nc2ccccc12	4%	7%	?	23µM*	?	-100*
C=CCN1CCCC1CNC(=O)c1cc(S(N)(=O)=O)cc(OC)c1OC (configuration not stated)	.	-5%	-1%	-6%	-23%	.
CC1CN(C(C)C(=O)NC(c2ccccc2)c2ccccc2)CC(C)O1 (configuration not stated)	-4%	5%	6%	-2%	-8%	3
CCCC[C@@H]1CNCCN1CCc1cc(C(F)(F)F)cc(C(F)(F)F)c1	9%	.	?	21µM*	.	-61*
CC(=O)Nc1nc2ccc(S(=O)(=O)N3CCCC3)cc2s1	-13%	26%	?	-18%	-16%	70
Oc1cccc(NC(=S)Nc2ccccc2)c1	-3%	4%	-14%	0%	-4%	7
COc1ccc(CN2CCN(C3CCSCC3)CC2CCO)c(C)c1C (configuration not stated)	4%	6%	18µM*	16µM*	-7%	-4
